Bioassay records from PubChem.
In the library only some 2.1% were active in any assay of this set; here they are far more common.
GSIS activator = GLuc luminescence reporter in INS-1E cells, primary screen for activators of glucose-dependent secretion of insulin; INS-1E GLuc reporter insulin secretion, 2-3 h; activation, % at 16.6 µM; hit rate 0.61% among 370,000;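 active = lowest replicate activation of at least 40%, so every replicate reaches that level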
PGC1a acetyl inh = lowers PGC1a acetylation signal in U2OS cells; hit rate 0.17% among 350,000; inhibition, % at 15.6 µM; AlphaScreen anti-acetyl-lysine; with virally co-expressed GCN5 acetyltransferase;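 active = every replicate shows inhibition of at least 40%; inconclusive = mean inhibition at least 40% but some replicate below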
MLL AF4-AF9 inh = inhibitors of human MLL-AF4/AF9 interaction | P42568 | AlphaScreen, biotin-AF4 peptide binding to FLAG-AF9 | inhibition, % at 10 µM | hit rate 0.47% among 350,000 | AID 651704;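 active = every replicate reaching a set inhibition limit, whatever the replicate mean, cut at about 25% in these data; inconclusive = mean inhibition reaches that limit but some replicates miss it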
Env fusion inh = blocks HIV Env-driven cell-cell fusion; HeLa-JRFL Env/CEM21 cell fusion, luciferase; inhibition, % at 12.3 µM; hit rate 1.1% among 360,000; AID 651610;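 active = mean replicate inhibition score of at least 50 and every replicate individually at or above 50; inconclusive = only one of the two criteria met; inactive = mean below 50 and not all replicates reaching 50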
NSD2 inh = blocks human histone methyltransferase NSD2; NSD2 peptide methylation, AlphaScreen, 120 min; hit rate 0.54% among 310,000; inhibition, % at 12.5 µM; O96028; in the data active = inhibition above about 50%
Target sequence (O96028 whole entry, looked up): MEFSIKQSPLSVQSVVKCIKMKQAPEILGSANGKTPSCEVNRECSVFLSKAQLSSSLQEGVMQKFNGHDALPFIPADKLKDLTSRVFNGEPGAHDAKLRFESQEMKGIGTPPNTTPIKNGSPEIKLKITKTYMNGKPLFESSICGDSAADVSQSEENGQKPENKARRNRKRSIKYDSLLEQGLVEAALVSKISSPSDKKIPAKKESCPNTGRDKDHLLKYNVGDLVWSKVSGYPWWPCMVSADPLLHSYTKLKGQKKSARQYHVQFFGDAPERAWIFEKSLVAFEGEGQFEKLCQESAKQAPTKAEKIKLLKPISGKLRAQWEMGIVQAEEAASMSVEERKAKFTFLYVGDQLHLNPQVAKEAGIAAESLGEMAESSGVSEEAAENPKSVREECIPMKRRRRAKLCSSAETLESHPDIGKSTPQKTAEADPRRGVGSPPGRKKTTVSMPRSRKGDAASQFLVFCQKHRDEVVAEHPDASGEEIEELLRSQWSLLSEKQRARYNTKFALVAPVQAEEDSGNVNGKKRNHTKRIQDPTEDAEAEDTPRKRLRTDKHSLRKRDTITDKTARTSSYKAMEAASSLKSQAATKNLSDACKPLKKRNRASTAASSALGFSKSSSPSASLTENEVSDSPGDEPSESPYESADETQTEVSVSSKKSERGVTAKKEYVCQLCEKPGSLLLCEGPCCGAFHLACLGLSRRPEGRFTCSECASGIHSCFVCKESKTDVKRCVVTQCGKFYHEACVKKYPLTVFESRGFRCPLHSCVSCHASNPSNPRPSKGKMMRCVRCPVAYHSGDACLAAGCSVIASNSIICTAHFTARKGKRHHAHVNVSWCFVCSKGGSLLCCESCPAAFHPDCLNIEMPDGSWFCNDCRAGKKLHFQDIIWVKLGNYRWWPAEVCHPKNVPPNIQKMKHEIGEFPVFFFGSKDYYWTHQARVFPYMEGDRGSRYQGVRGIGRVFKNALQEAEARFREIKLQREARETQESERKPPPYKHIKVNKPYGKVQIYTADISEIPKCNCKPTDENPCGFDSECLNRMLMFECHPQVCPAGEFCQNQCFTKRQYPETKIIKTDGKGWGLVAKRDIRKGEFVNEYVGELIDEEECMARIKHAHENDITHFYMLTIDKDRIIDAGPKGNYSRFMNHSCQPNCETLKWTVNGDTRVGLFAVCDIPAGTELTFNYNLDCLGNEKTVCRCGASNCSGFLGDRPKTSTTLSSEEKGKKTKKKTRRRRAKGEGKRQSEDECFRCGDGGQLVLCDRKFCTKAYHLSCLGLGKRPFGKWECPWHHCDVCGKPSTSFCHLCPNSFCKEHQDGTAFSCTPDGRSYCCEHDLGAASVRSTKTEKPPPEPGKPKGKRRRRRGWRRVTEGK
Alpha artifact = AlphaScreen assay artifact in NSD2 counter-screen; shares compounds with NSD2 inh; AlphaScreen artifact counterscreen, preloaded methylated H4 peptide; AC35, µM (doses to about 10 µM); hit rate 9.4% among 1,500; call rule not given here
Each line names hits and unclear results; the compound was inactive in the other large screens (follow-up assays come after a bar, where shown).

CC(C)(C)/C=N/NC(=O)CNC(=O)c1ccc2c(c1)OCCO2	NSD2 inh 50 (no result: PGC1a acetyl inh) | Alpha artifact inactive
Cc1cc(C)n(-c2ncccc2[N+](=O)[O-])n1	NSD2 inh 52 | Alpha artifact inactive
Cc1ccccc1NCC(=O)Nc1cc(S(=O)(=O)N2CCCCC2)ccc1C	NSD2 inh 57 | Alpha artifact inactive
C=CCn1c(N)c(C(=O)NCC2CCCO2)c2nc3ccccc3nc21 (centres undefined)	NSD2 inh 99 (no result: GSIS activator, MLL AF4-AF9 inh, Env fusion inh) | Alpha artifact inactive
O=c1oc(-c2ccco2)nc2c1cnn2-c1ccccc1	none (no result: GSIS activator, MLL AF4-AF9 inh, Env fusion inh)
Cc1ccc(S(=O)(=O)N(C)C[C@@H]2OCCCC[C@H](C)Oc3ccc(NS(=O)(=O)c4c(C)noc4C)cc3C(=O)N([C@H](C)CO)C[C@H]2C)cc1	none (no result: NSD2 inh)
Cc1ccc2ncnc(Nc3cccc(C(=O)O)c3)c2c1	none
OCCCNC(=S)Nc1ccc2nccnc2c1	none
COc1cc(/C=C2\SC(=S)N(Nc3ccccc3)C2=O)ccc1O	none (no result: PGC1a acetyl inh, MLL AF4-AF9 inh)
CCCNC(=O)Nc1ccc2c(c1)OC[C@H](C)N(C(C)=O)C[C@@H](C)[C@H](OC)CN(C)C2=O	none (no result: MLL AF4-AF9 inh, NSD2 inh)
COc1cccc(CC2(CO)CCCN(Cc3cn[nH]c3-c3cc(C)ccc3C)C2)c1 (centres undefined)	none
Cc1c(CNCCc2ccc(Cl)cc2)c(C(=O)O)c(C)n1Cc1ccccc1	none
COc1cc(C(=O)c2nccc3cc(OC)c(OC)cc23)c([N+](=O)[O-])cc1OC	NSD2 inh 54 | Alpha artifact inactive
C[C@H](CO)N1C[C@H](C)[C@H](CN(C)Cc2ccccc2)Oc2ccc(N(C)C)cc2CC1=O	none (no result: NSD2 inh)
Cc1cnc(C2OCCO2)c2cccc(N)c12	NSD2 inh 156 (no result: GSIS activator) | Alpha artifact inactive
O=C(c1cccc(Cl)c1)N1CCC(=O)N(C(COCc2ccccc2)Cc2ccccc2)CC1 (centres undefined)	none (no result: GSIS activator, PGC1a acetyl inh, NSD2 inh)
O=C(OCc1cccc2ccccc12)C1CC(=O)N(c2ccccc2)C1 (centres undefined)	NSD2 inh 79 (no result: PGC1a acetyl inh, MLL AF4-AF9 inh) | Alpha artifact inactive
CC(=O)Nc1ccc(OC/C=C(\C)Cl)cc1	none (no result: MLL AF4-AF9 inh, Env fusion inh)
CCN(CC)CCCNc1cc(C(F)(F)F)c(C#N)c2nc3ccccc3n12	NSD2 inh 56 | Alpha artifact inactive
Cc1noc(C)c1S(=O)(=O)Nc1ccc2c(c1)C(=O)N([C@H](C)CO)C[C@@H](C)[C@@H](CN(C)C(=O)CCC(F)(F)F)OCCCC[C@H](C)O2	none (no result: NSD2 inh)
CC(C)(C)NC(=O)C1CCN(S(=O)(=O)c2ccc(Br)cc2)CC1	none (no result: GSIS activator, MLL AF4-AF9 inh)
CCN(CC)C(=O)COc1ccc2oc(C)c(C(=O)OC(C)C)c2c1	NSD2 inh 114 (no result: GSIS activator, MLL AF4-AF9 inh) | Alpha artifact inactive
COc1cc(/C=C/c2cccc[n+]2C)ccc1OCC(=O)Nc1ccccc1C	NSD2 inh 131 (no result: PGC1a acetyl inh) | Alpha artifact inactive
Cc1cccc(NCCNc2cccc(C)c2)c1	NSD2 inh 56 (no result: GSIS activator, MLL AF4-AF9 inh) | Alpha artifact inactive
O=C(NC(=S)Nc1ccccc1N1CCCC1)c1ccco1	NSD2 inh 74 (no result: GSIS activator) | Alpha artifact inactive
Nc1cc(-c2ccc(Br)cc2)nn1S(=O)(=O)c1ccccc1	Env fusion inh inconclusive (no result: NSD2 inh)
CCC(C)[C@H](NC(=O)NCc1cccc(OC)c1)C(=O)OC (some centres undefined)	none (no result: GSIS activator, PGC1a acetyl inh, MLL AF4-AF9 inh, Env fusion inh)
Cc1nc(NC(=O)COc2ccccc2)sc1C(=O)Nc1ccccc1	none (no result: GSIS activator, MLL AF4-AF9 inh)
CCNCCC(CCC(C)C)c1ccc2c(c1)OCO2 (centres undefined)	NSD2 inh 57 | Alpha artifact inactive
CCOc1cc(C2NC(=S)NC(C)=C2C(=O)Nc2ccccc2)ccc1O (centres undefined)	none
O=C(CN1CCC(C(=O)c2ccc3c(c2)OCCO3)CC1)NCc1ccccc1	NSD2 inh 65 | Alpha artifact inactive
Cc1ccc(N(CC(O)Cn2c3ccccc3c3ccccc32)S(C)(=O)=O)cc1 (centres undefined)	none (no result: Env fusion inh)
CC(C)NC1CCC(Nc2ccnc3cc(Cl)ccc23)CC1 (centres undefined)	NSD2 inh 81 | Alpha artifact inactive
CN1C(=O)C(=O)/C(=C(/O)c2ccccc2)C1c1ccccc1 (centres undefined)	NSD2 inh 59 (no result: PGC1a acetyl inh) | Alpha artifact inactive
N#Cc1c(/N=C/N2CCOCC2)sc2c1CCCCC2	none (no result: GSIS activator, MLL AF4-AF9 inh)
O=C1/C(=C/c2ccc(O)c(O)c2)SC(=S)N1Nc1ccccc1	NSD2 inh 88 (no result: GSIS activator, PGC1a acetyl inh, MLL AF4-AF9 inh, Env fusion inh) | Alpha artifact 2.4µM
C=CCC1C=C(Cc2ccccc2)CC(CC=C)N1 (centres undefined)	NSD2 inh 54 | Alpha artifact inactive
O=c1c2cnn(-c3ccccc3)c2nc(-c2ccco2)n1-c1ccccc1	NSD2 inh 115 (no result: GSIS activator, MLL AF4-AF9 inh) | Alpha artifact inactive
O=C(O)COc1ccc(/C=C/C(=O)c2ccc3ccccc3c2)cc1	NSD2 inh 88 (no result: GSIS activator, PGC1a acetyl inh, MLL AF4-AF9 inh, Env fusion inh) | Alpha artifact inactive
COc1ccc(NS(=O)(=O)c2cc(NC(=O)COc3ccccc3)ccc2N2CCOCC2)cc1	NSD2 inh 60 | Alpha artifact inactive
O=[N+]([O-])c1cc2ncccc2c2ncccc12	NSD2 inh 56 | Alpha artifact inactive
O=C(c1ccncc1)N1CC(=O)N2[C@@H](CO)[C@@H](c3ccc(C#CCC4CCCC4)cc3)[C@@H]2C1	none (no result: PGC1a acetyl inh, MLL AF4-AF9 inh, Env fusion inh, NSD2 inh)
CC(NC1=CC(=O)c2cccnc2C1=O)C(O)c1ccccc1 (centres undefined)	NSD2 inh 114 | Alpha artifact inactive
CCCC(=O)N1CC2(C1)CN(S(=O)(=O)c1ccc(C)cc1)[C@@H](CO)c1[nH]c3cc(OC)ccc3c12	none (no result: Env fusion inh, NSD2 inh)
Fc1ccc(NC(=S)Nc2ccc3nccnc3c2)cc1	NSD2 inh 105 (no result: PGC1a acetyl inh) | Alpha artifact inactive
Cc1cc(NCCCCO)n2c(nc3ccccc32)c1C#N	none
c1ccc(C2c3[nH]c4ccccc4c3CCN2Cc2cccn2-c2ccccn2)nc1 (centres undefined)	MLL AF4-AF9 inh inconclusive
CO[C@H](CN(C)C(=O)c1cc(Cl)cc(Cl)c1)[C@H](C)CN(C(=O)Nc1ccc(F)cc1)[C@@H](C)CO	none (no result: Env fusion inh, NSD2 inh)
